Active and inactive are the calls of the source. Calls follow the shape of the full dose curve.
Legend:
Test in all cases: Confirmatory Screen for Target Class Profiling of Small Molecule Inhibitors of Methyltransferases (AID 1745852); as to activity change, negative = inhibition: % is scaled to controls: 0 for no effect and ±100 for the full control effect
[1] = target: Catechol O-methyltransferase (Homo sapiens) (UniProt P21964); settings: MTase-Glo luminescence, SAH detection, recombinant enzyme; measured here: COMT max response; stronger effect = lower value
Sequence of Catechol O-methyltransferase (Homo sapiens) (P21964 whole entry, looked up): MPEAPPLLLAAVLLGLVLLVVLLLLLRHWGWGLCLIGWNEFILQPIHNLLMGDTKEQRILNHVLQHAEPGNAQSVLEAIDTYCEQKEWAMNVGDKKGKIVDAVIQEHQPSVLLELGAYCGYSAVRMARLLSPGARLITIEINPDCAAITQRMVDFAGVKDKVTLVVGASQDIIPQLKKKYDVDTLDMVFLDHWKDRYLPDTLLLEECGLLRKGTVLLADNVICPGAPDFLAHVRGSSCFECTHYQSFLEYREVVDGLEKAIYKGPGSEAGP

[2] = target: Guanidinoacetate N-methyltransferase (Homo sapiens) (UniProt Q14353); settings: activity change, negative = inhibition: at 57.3 µM (top of the series) unless noted
[3] = target: Nicotinamide N-methyltransferase (Homo sapiens) (UniProt P40261); settings: MTase-Glo luminescence, SAH detection, recombinant enzyme; measured here: NNMT max response; stronger effect = lower value
Sequence of Nicotinamide N-methyltransferase (Homo sapiens) (P40261 whole entry, looked up): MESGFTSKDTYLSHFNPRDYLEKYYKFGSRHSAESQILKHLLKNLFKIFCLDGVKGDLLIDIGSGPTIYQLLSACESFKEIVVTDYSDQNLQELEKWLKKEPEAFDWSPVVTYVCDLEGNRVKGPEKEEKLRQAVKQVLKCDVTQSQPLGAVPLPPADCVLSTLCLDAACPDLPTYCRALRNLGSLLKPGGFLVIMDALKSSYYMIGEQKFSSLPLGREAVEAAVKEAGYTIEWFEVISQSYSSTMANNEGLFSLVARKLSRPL

[4] = target: Phenylethanolamine N-methyltransferase (Homo sapiens) (UniProt P11086); settings: MTase-Glo luminescence, SAH detection, recombinant enzyme; measured here: PNMT max response; stronger effect = lower value
Sequence of Phenylethanolamine N-methyltransferase (Homo sapiens) (P11086 whole entry, looked up): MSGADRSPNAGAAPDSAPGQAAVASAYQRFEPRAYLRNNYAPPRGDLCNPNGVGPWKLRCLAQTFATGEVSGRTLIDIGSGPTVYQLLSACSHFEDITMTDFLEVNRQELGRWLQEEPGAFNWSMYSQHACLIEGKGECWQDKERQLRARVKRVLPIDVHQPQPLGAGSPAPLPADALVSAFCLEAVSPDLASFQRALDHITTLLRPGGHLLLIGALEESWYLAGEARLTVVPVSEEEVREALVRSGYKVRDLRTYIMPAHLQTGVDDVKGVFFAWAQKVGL
Potency is read from the fitted curve at half-maximal effect.

| Compound | activity [1] [%] | activity change, negative = inhibition [2] | activity [3] [%] | activity [4] [%] | Potency [2] |
| --- | --- | --- | --- | --- | --- |
| O=C(c1ccc2c(=O)nc3c(-c4ccc(Cl)cc4)n[nH]n3c2c1)N1CCN(Cc2ccccc2)CC1 | -8.28 | 1.01% | -22.4 | -11.1 |  |
| Cc1ccc2c(c1)c(-n1cccc1)c1n2CC(C)(C(=O)NCCC(C)C)N(Cc2cccnc2)C1=O (configuration not stated) | 4.4 | 0% | -51.8 | 0 |  |
| O=C(NCc1ccc2c(c1)OCO2)c1sc(=S)n2c1[nH]c(=O)c1cc(Cl)ccc12 | -44.1 |  | -69.1 | -48.4 | 30.4 µM (active) |
| COc1ccc(CCNC(=O)c2ccc3c(=O)nc4c(-c5cccc(F)c5)n[nH]n4c3c2)cc1OC | -16 |  | -27.1 | -14.6 | 10.8 µM (active) |
| CC(C)Cn1c(=O)c2ccccc2n2c(CCC(=O)N3CCN(c4ccccc4)CC3)nnc12 | 2.06 | 0% | -46.8 | -1.48 |  |
| c1ccc(CCN2CCNc3cc(NCc4cccnc4)ncc3C2)cc1 | 2.5 | 1.95% [at 85.7 µM] | -5.35 | -6.38 |  |
| CC(=O)NC1CC2(CCN(Cc3ccc(O)cc3)CC2)c2ccccc21 (configuration not stated) | 6.67 | 7.28% [at 85.7 µM] | 12.2 | 5.3 |  |
| CCCCN(C)C(=O)c1c(C)sc2ccn(CCC)c(=O)c12 | -45.9 |  | -28.7 | -13.5 | 12.1 µM (active) |
| COc1ccc(CCN2C(=O)c3cc4oc(C)cc4n3CC2(C)C(=O)NC2CCCCC2)cc1OC (configuration not stated) | -7.54 | -4.8% | -78.3 | -5.67 |  |
| O=C(NCCCN1CCc2ccccc2C1)C1CCc2ncc(-c3ccc(F)cc3)n2C1 (configuration not stated) | -4.39 | -6.35% | 3.39 | -4.05 |  |
| O=C(CCc1nnc2n(CCc3ccccc3)c(=O)c3ccccc3n12)N1CCN(C2CCCCC2)CC1 | 0 | 0% | -47.4 | 0.426 |  |
| O=[S+]1([O-])NC2(CCCN(Cc3c(F)cccc3Cl)C2)COc2ccccc21 (configuration not stated) | -6.32 | 2.18% | -5.33 | -3.56 |  |
| O=S(=O)(c1ccc(Br)cc1)c1nnn2c1nc(NCCc1c[nH]c3ccccc13)c1ccccc12 | -1.9 | -2.1% | -1.21 | -6.06 |  |
| Cc1ccc(C(=O)O)c2c1N[C@H](c1cccc(Cl)c1)C1CC=CC21 (some centres not stated) | 2.41 |  | 3.29 | 2.81 | inactive |
| CC(C)CCNC(=O)c1ccc2c(=O)[nH]c3c(C(=O)NC(C)C)sc(=S)n3c2c1 | -37.8 |  | -37.9 | -33.6 | 27.1 µM (active) |
| O=C(O)c1ccc(Nc2nc3ccccc3n3cnnc23)cc1 | -82.3 |  | -79.6 | -46 | 19.3 µM (active) |
| Fc1cccc(-c2nnn3c2nc(NCCc2ccccc2)c2ccccc23)c1 | -4.7 | -1.64% | -12.6 | -9.28 |  |
| Cn1cnc(CN2CCNc3cc(Nc4ccccc4)ncc3C2)c1 | 7.14 | 2.31% [at 85.7 µM] | 4.88 | -5.41 |  |

From PubChem BioAssay (NCATS)
